# Several values for one entry are separate records, joined by “and”; a condition that tells them apart may be missing. Equal values may be shown once. Compounds without any hit were thinned out: in the full panel of roughly 83,000, 20% have a hit.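 Single-concentration screen, 48 h exposure, 96-well plates. Endpoint: percent growth. Below 10 = active.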 Activity calls are given as the source filed them.
# Tested on: MDA-MB-468 breast
# Experiment: NCI-60 one-dose screen, 48 h (100 = growth as untreated, 0 = no growth, -100 = all killed)
# Settings: 10 µM unless noted
row,Structure (SMILES),growth
1,C#CCOc1cccc(Nc2c(Cl)c(CCl)nc3ccc(Oc4ccccc4)cc23)c1,24.7% (inactive)
2,COC(=O)[C@@]12CC=C(C)[C@]3(C[C@H](c4ccoc4)OC3=O)[C@H]1C=C[C@@H](O)[C@@]2(O)C(=O)OC,121% (inactive)
3,Cn1cc(-c2csc(-c3cn(C(=O)OC(C)(C)C)c4ccccc34)n2)c2ccnc(Cl)c21,44.8% (inactive)
4,COc1ccccc1NC(=O)c1sc2nc3c(cc2c1N)C(=O)CCC3,23.4% (inactive)
5,CCOC(=O)c1ccc2c(c1)nc(-c1ccc(OCc3ccccc3)c(OC)c1)n2-c1cc(C(C)(C)C)[nH]n1,77% (inactive)
6,COc1ccc(S(=O)(=O)NCCCNc2nccc(-c3[nH]c(-c4ccccc4)nc3-c3ccc(Cl)c(O)c3)n2)cc1,78.3% (inactive)
7,COc1cccc(-c2nc3sccn3c2-c2ccnc(NCCNS(=O)(=O)c3ccccc3)n2)c1,67.4% (inactive)
8,COc1cc(/C=C/c2cc(/C=C/c3ccc(O)c(OC)c3)n(C(=O)Cc3ccccc3)n2)ccc1O,-4.29% (active)
9,COc1ccc(N)c(S)c1,97.3% (inactive)
10,Cc1nn(-c2ccccc2)c2nc3c(c(-c4ccc(Cl)cc4)c12)CNC1(CCSCC1)N3,93.1% (inactive)
11,Cc1c2cc[nH]c(=O)c2c(C)c2c1[nH]c1cc(OCCN3CCN(C)CC3)ccc12,-12.4% (active)
12,CS(=O)(=O)N1CCc2c(-c3cnc(N)nc3)nc(N3CCOCC3)nc21,-27.9% (active)
13,N#CC(C#N)=Cc1cc2ccccc2nc1Oc1ccc(C(F)(F)F)cc1,86.1% (inactive)
14,COc1cc(Nc2nc3ccccc3nc2NS(=O)(=O)c2ccc(NC(=O)c3ccc(C)c(OC)c3)cc2)cc(OC)c1,72.6% (inactive) and -30.3% (active)
15,COc1ccc(/C=c2\nc3n(-c4ccccc4)c4nc5c6c(sc5c(=N)n4n-3c2=O)CCCC6)cc1,90.1% (inactive)
16,O=C(Nc1cccnc1Nc1ccc(Cl)cc1)c1cn(Cc2ccc(F)cc2)nn1,99.5% (inactive)
17,CCCSc1nc(Nc2ccc(/C(C)=N\NC(N)=S)cc2)c(C#N)c(-c2ccc(OC)cc2)n1,93.1% (inactive)
18,COc1ccc(/C=N\Nc2ccc([N+](=O)[O-])cn2)cc1OC,79.1% (inactive)
19,C=C1C(=O)O[C@H]2[C@H]1CC/C(COC(=O)NCc1ccc(Cn3c(=O)sn(-c4ccc(I)cc4)c3=O)cc1)=C\CC[C@@]1(C)O[C@@H]21,29.6% (inactive)
20,COc1ccc([C@H]2c3[nH]c4ccccc4c3C[C@@H]3C(=O)N(C4CCN(Cc5ccccc5)CC4)CC(=O)N23)c(OC)c1,63.4% (inactive)
21,C/C(=N\N=C(/C)c1cccc([N+](=O)[O-])c1)c1cccc([N+](=O)[O-])c1,86.1% (inactive)
22,CCCCCCCC/C=C/CCCCCCCC1=NC(C)(C)CN1C(C)C,-70.1% (active)
23,COc1ccc(OC)c(NC2=C(SCCc3ccccc3)C(=O)c3ccccc3C2=O)c1,65.7% (inactive)
24,CC1(C)C(N)=Nc2cc(OCCCCN3Cc4ccccc4C3)c(OCC3CC3)cc21,42.2% (inactive)
25,Oc1cccc(-c2nc(-c3n[nH]c(=S)n3-c3ccccc3)cc3c2[nH]c2ccccc23)c1,9.85% (active)
26,CC(=O)Nc1nc(N)nc(NC(C)=O)c1N=O,118% (inactive)
27,C/C(CC(=O)NNc1ccc([N+](=O)[O-])cc1)=N\Nc1ccc([N+](=O)[O-])cc1,97.7% (inactive)

# Reference: PubChem BioAssay (NCI)
